Screening data: PubChem BioAssay, National Center for Advancing Translational Sciences (NCATS)
IP6K1 inhibitor: IP6K1 kinase inhibition | 0.81% of 140,000 active | Q92551 | activity change, % (series mostly up to about 58 µM) | IP6K1 kinase, ADP-Glo luminescence, 2 h; stronger effect = lower value; in the data active = activity change below about -25%
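ADP-Glo luminescence measures ADP made by human IP6K1 during a 2 h RT reaction with ATP/IP6 (mix at 1.3 mM/130 uM); top library doses 57.5 and 19.1 uM final.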
3T3 cytotox: kills NIH 3T3 cells; NIH 3T3 viability, CellTiter-Glo ATP luminescence, 48-72 h; Potency, µM (titrated, usually from 96.7 µM), for inactives: top-dose activity change, negative = cytotoxicity, most hits filed as inhibitors; 4.3% of 94,000 active; AID 1345082; note: potency is the fitted concentration of half-maximal effect; nearly all actives have a fitted effect of over 55% in size
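First NIH 3T3 cells are plated at 400 cells/well; next compound is pinned in; then plates incubate 48 or 72 hr at 37 °C; finally CellTiter-Glo is added and luminescence read after 10 min.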
Luciferase inh: blocks purified firefly luciferase enzyme activity; P08659; purified P. pyralis luciferase, luminescence, biochemical; Potency, µM (highest dose often 115 µM), most hits filed as inhibitors; 2.5% of 76,000 active; AID 1347043; note: potency is the fitted concentration of half-maximal effect; nearly all actives have a fitted effect of over 65% in size
Target sequence (P08659 whole entry, looked up): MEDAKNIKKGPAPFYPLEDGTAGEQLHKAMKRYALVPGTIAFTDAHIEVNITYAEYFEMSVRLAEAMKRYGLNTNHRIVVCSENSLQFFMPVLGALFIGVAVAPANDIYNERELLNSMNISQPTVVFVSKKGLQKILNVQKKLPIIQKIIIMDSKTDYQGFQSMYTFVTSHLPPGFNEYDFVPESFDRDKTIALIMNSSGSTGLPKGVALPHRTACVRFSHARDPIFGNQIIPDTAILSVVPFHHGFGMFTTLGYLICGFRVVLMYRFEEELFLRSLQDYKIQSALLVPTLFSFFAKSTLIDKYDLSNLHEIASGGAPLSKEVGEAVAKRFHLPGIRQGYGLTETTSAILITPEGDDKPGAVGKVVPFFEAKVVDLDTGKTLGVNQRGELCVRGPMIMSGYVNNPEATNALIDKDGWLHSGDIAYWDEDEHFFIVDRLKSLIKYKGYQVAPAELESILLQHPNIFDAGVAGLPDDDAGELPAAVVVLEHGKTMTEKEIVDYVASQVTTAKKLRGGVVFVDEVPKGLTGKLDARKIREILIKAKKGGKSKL
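Luminescence read by CCD imaging after purified firefly luciferase (10nM final) was added to substrate buffer holding 10uM D-luciferin and 10uM ATP, pH 7.5, pre-dosed with compound.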
HEK293 tox: cytotoxic compounds in HEK 293 cells. HEK 293 viability, ATP luminescence (CellTiter-Glo), 48-72 h. Potency, µM (titrated, usually from 115 µM), for the others: top-dose activity change, negative = cytotoxicity, most hits filed as inhibitors. 6.6% of 94,000 active. AID 1345083; note: potency is the fitted concentration of half-maximal effect; nearly all actives have a fitted effect of over 60% in size
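Cytotoxicity was scored by loss of ATP-coupled luminescence (CellTiter-Glo) in HEK 293 cells. Compound treatment ran 48 or 72 hr at 37 degree Celsius, 5% CO2, 95% humidity.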
SNCA expr inhib: SNCA gene expression inhibition | 0.17% of 140,000 active | AID 1671194 | Potency, µM (highest dose often 57.2 µM), without a hit: top-dose activity change, negative = inhibition, actives largely listed as inhibitors | HEK-293 SNCA-luciferase knock-in, luminescence, 24 h;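 note: potency is the fitted concentration of half-maximal effect; plate controls were DMSO cells for no effect and cell-free wells for full effect; nearly all actives have a fitted effect of over 45% in size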
HEK293 viab: reduces viability of HEK-293 SNCA reporter cells | 0.12% of 150,000 active | HEK-293-SNCA-luc viability, GF-AFC fluorescence, 24 h | Potency, µM (highest dose often 57.1 µM), for the others: at the highest dose activity change, negative = cytotoxicity, hits mostly cytotoxic;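 note: potency is the fitted concentration of half-maximal effect; 0% = DMSO-treated cells and -100% = medium-only wells without cells; nearly all actives have a fitted effect of over 30% in size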
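Cytotoxicity counterscreen: after 24 h compound treatment of genome-edited SNCA-luciferase HEK-293 cells, live-cell protease substrate GF-AFC read by fluorescence after 30 min; activity scaled between DMSO (0%) and medium-only (-100%), curves Hill-fitted.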
* hit, by the source's call; i = inactive; ? = inconclusive; . = not tested or not shown; [ ] = another dose, or the depositor's remark. The list is not random: actives were taken first. Their share in the collection is about 7.3%. Unless noted, calls come from the whole dose curve; as a rule, active = well fitted curve in the direction sought with a large enough effect; inconclusive = small, poorly fitted or top-dose-only effect, or another doubt; inactive = no such curve, though single readings can be large; an effect the other way counts as inactive or inconclusive. Unless noted, % is set by controls: 0 for no effect and ±100 for the full control effect.

SMILES	IP6K1 inhibitor	3T3 cytotox	Luciferase inh	HEK293 tox	SNCA expr inhib	HEK293 viab
Cc1ccccc1S(=O)(=O)N1CCCC(CCC(=O)Nc2cccc(Cl)c2)C1 (configuration not stated)	6.6	?	i	22.4µM*	?	?
CCCn1ncc(CNC2CC(=O)N(Cc3ccccc3C(F)(F)F)C2)c1C (configuration not stated)	4.5	-1.5%	i	-5.4%	19.5%	4.5%
O=C(NCc1cccs1)C1CCCN(Cc2cccc(-c3cccs3)c2)C1 (configuration not stated)	2.4	39.8µM*	.	44.7µM*	?	-17.8%
Cc1cccc(S(=O)(=O)N2CCCC(Cn3c(C4CC4)nc4cccnc43)C2)c1 (configuration not stated)	-5.6	?	i	35.5µM*	6.3%	?
COC(=O)[C@@H]1Cc2c([nH]c3ccccc23)[C@H]2C[C@@H](NCc3cccnc3)C[C@@H](c3ccc(C(F)(F)F)cc3)N21	-18.7	28.2µM*	i	?	?	?
CNC(=O)c1cc(C)nc2onc(C3CCCN(C(C)=O)C3)c12 (configuration not stated)	3.6	-0.9%[138 µM]	.	i	.	.
COCCn1ncc(N2CCCC(CC(=O)Nc3cc(OC)cc(OC)c3)C2)cc1=O (configuration not stated)	7.2	?	i	5.4%	-16.7%	-3.9%
Cc1ccc(-c2cccc(CN3CCCC3C(=O)N3CCN(c4ncccn4)CC3)c2)cc1Cl (configuration not stated)	-2.8	?	.	14.1µM*	.	.
CN1CC(=O)N(C2CCNC2)Cc2c1ncnc2N1CCC(N2CCOCC2)CC1 (configuration not stated)	-1.0	i	.	i	-0.8%	0.9%
O=C(O)COc1ccc(-c2nccc3c2C(=O)N(Cc2cccc(C(F)(F)F)c2)CC(CNC(=O)C2CCOCC2)O3)cc1 (configuration not stated)	1.0	?	i	?	?	?
Cc1ccc(-c2cccc(CN3CCCC(NC(=O)Nc4ccccc4F)C3)c2)cc1Cl (configuration not stated)	-1.4	28.2µM*	.	17.8µM*	-21.5%	?
COc1ccccc1-c1cccc(CN2CCC(N[S+](=O)([O-])c3cccs3)CC2)c1	-9.0	?	.	?	13.2%	0.4%
COc1cccc([S+](=O)([O-])N2CCC3(CC2)C(=O)NCN3Cc2ccc(Cl)cc2)c1	2.7	-16.0%	i	0.1%	-7.3%	-6.4%
O=C(NC1CCN(c2cnn(Cc3ccccc3)c(=O)c2)CC1)C1CCOCC1	40.1	-6.6%	i	i	-14.3%	17.4%
CC(C)c1ccccc1OCC(=O)c1ccc2c(c1)N(CC(=O)N1CCCC1)C(=O)CO2	-5.6	-5.1%	i	39.8µM*	10.1%	-7.0%
COc1cccc(CNC(=O)c2ccc(Cn3ccn4nc5c(c4c3=O)CCCC5)cc2)c1	10.0	-23.8%	i	?	-14.7%	-9.8%
COCCCNC(=O)c1ccc2nnc(-c3ccc([S+](C)(=O)[O-])cc3)n2c1	7.8	-24.0%	.	0.6%	21.4%	-1.8%
CN(C)c1ccc(CN[C@H]2CC(C)(C)[C@@H]3C[C@@](C)(O)CC[C@]23CCC(=O)N2CCOCC2)cc1	10.7	2.1%	i	-9.6%	-18.4%	-1.9%
CN(C)c1ccc(-c2nnc([C@H]3CCN(C4CCC4)C3)o2)cc1	-2.9	3.4%[138 µM]	70.8µM*	-11.0%[172 µM]	68.1%[87.6 µM]	-3.0%[87.6 µM]
O=C(NCCC1=CCCCC1)c1cc2n(n1)CC(c1ccc3c(c1)OCO3)OC2 (configuration not stated)	9.8	?	i	70.8µM*	30.4%	5.1%
CCc1nc2c(c(-c3ccc(O)cc3)n1)CCN(Cc1ccccc1OC)CC2	3.0	?	i	?	-10.8%	5.8%
COc1ccc(C(=O)Nc2ccc3c(c2)CN(Cc2ccccc2Cl)C(=O)C(C)O3)cc1OC (configuration not stated)	10.6	?	i	?	-14.2%	-27.9%
COc1ccc2nc([C@H]3CCN(Cc4ccc(C(=O)O)cc4)C3)[nH]c2c1	9.8	-5.0%[174 µM]	?	-1.5%[172 µM]	-3.7%[87.6 µM]	0.3%[87.6 µM]
O=C(O)CCn1ncc2cc(OCc3ccc(-c4cncnc4)cc3)ccc21	-3.1	44.7µM*	50.1µM*	-25.6%[172 µM]	?	4.2%[87.6 µM]
COc1ccc2nc3n(c2c1)[C@@H](CNC(=O)c1ccccc1)COC3	-12.9	?	i	i	15.2%[87.6 µM]	1.2%[87.6 µM]
